# Compound: C#CCNC(=O)CCSSCCC(=O)NCCc1ccc(C=O)c(C=O)c1
# Assay: lysine labeling ratio R10:1 (500 µM / 50 µM probe), SILAC-ABPP in living cells; higher = lower intrinsic lysine reactivity toward the probe, active = 2 or less
# Settings: HeLa; probe concentrations 500 vs 50 µM
# Description: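 Living HeLa cells (SILAC light/heavy) in PBS at room temperature were labeled with 50 µM versus 500 µM of the lysine-reactive, reductant-cleavable probe OPA-S-S-alkyne (SILAC labeling time not stated). Probe-modified peptides were CuAAC-biotinylated, captured on neutravidin and eluted with DTT/IAA, then quantified by LC-MS/MS. R = median peptide ratio per lysine (500/50 µM), combined over 3 forward and 3 reverse SILAC replicates. Ratios are capped at 20; R < 2 = hyper-reactive.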
# UniProt P23229, sequence (P23229 whole entry): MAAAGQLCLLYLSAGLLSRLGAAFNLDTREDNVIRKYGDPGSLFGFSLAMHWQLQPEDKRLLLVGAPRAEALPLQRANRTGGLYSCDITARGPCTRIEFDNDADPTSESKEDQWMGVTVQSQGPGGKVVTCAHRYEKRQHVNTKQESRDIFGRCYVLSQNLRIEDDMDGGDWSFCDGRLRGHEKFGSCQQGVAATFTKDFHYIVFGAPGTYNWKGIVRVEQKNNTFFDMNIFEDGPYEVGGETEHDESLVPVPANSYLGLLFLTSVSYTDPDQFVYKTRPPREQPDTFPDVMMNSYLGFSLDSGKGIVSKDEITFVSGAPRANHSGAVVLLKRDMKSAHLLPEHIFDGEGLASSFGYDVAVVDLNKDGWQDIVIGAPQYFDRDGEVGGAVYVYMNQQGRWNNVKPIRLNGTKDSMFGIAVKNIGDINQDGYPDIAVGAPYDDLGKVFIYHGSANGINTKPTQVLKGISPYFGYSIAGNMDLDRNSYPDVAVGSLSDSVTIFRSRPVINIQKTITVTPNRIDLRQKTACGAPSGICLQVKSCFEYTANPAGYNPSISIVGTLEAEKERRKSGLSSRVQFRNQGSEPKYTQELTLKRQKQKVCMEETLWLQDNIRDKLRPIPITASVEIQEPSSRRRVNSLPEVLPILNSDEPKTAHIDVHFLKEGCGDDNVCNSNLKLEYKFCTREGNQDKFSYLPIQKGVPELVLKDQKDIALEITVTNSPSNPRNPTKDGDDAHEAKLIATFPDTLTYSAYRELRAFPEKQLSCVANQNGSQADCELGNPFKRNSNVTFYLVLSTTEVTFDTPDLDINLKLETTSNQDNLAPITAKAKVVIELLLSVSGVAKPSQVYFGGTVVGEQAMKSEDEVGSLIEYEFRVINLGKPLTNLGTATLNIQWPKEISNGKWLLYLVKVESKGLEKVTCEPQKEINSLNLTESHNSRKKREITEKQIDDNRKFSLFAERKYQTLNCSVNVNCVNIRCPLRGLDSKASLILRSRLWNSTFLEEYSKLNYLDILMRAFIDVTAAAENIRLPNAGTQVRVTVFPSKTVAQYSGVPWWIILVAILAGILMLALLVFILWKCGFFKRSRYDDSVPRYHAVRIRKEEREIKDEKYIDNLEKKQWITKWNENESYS
# UniProt P55072, sequence (P55072 whole entry, looked up): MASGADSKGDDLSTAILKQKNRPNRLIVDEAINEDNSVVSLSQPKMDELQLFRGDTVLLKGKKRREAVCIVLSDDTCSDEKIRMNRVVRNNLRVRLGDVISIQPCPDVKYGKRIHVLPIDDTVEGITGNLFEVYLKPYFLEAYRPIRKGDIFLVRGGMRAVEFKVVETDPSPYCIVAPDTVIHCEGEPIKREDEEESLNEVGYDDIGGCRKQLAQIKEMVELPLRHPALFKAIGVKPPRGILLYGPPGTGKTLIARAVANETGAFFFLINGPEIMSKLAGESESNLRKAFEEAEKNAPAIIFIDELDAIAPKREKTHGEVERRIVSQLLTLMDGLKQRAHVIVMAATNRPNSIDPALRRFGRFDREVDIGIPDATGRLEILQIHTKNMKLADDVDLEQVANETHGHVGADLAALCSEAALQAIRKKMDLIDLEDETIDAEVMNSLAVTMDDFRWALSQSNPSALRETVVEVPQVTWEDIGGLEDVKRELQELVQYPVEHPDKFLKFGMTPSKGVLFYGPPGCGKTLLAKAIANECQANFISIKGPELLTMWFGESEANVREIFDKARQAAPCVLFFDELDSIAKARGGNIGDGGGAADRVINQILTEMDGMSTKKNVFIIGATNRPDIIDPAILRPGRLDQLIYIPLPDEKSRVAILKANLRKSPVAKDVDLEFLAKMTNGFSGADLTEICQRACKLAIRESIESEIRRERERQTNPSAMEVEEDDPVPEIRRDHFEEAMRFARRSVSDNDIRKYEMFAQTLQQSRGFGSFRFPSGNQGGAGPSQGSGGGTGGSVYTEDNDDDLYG
# UniProt O75369, sequence (O75369 whole entry): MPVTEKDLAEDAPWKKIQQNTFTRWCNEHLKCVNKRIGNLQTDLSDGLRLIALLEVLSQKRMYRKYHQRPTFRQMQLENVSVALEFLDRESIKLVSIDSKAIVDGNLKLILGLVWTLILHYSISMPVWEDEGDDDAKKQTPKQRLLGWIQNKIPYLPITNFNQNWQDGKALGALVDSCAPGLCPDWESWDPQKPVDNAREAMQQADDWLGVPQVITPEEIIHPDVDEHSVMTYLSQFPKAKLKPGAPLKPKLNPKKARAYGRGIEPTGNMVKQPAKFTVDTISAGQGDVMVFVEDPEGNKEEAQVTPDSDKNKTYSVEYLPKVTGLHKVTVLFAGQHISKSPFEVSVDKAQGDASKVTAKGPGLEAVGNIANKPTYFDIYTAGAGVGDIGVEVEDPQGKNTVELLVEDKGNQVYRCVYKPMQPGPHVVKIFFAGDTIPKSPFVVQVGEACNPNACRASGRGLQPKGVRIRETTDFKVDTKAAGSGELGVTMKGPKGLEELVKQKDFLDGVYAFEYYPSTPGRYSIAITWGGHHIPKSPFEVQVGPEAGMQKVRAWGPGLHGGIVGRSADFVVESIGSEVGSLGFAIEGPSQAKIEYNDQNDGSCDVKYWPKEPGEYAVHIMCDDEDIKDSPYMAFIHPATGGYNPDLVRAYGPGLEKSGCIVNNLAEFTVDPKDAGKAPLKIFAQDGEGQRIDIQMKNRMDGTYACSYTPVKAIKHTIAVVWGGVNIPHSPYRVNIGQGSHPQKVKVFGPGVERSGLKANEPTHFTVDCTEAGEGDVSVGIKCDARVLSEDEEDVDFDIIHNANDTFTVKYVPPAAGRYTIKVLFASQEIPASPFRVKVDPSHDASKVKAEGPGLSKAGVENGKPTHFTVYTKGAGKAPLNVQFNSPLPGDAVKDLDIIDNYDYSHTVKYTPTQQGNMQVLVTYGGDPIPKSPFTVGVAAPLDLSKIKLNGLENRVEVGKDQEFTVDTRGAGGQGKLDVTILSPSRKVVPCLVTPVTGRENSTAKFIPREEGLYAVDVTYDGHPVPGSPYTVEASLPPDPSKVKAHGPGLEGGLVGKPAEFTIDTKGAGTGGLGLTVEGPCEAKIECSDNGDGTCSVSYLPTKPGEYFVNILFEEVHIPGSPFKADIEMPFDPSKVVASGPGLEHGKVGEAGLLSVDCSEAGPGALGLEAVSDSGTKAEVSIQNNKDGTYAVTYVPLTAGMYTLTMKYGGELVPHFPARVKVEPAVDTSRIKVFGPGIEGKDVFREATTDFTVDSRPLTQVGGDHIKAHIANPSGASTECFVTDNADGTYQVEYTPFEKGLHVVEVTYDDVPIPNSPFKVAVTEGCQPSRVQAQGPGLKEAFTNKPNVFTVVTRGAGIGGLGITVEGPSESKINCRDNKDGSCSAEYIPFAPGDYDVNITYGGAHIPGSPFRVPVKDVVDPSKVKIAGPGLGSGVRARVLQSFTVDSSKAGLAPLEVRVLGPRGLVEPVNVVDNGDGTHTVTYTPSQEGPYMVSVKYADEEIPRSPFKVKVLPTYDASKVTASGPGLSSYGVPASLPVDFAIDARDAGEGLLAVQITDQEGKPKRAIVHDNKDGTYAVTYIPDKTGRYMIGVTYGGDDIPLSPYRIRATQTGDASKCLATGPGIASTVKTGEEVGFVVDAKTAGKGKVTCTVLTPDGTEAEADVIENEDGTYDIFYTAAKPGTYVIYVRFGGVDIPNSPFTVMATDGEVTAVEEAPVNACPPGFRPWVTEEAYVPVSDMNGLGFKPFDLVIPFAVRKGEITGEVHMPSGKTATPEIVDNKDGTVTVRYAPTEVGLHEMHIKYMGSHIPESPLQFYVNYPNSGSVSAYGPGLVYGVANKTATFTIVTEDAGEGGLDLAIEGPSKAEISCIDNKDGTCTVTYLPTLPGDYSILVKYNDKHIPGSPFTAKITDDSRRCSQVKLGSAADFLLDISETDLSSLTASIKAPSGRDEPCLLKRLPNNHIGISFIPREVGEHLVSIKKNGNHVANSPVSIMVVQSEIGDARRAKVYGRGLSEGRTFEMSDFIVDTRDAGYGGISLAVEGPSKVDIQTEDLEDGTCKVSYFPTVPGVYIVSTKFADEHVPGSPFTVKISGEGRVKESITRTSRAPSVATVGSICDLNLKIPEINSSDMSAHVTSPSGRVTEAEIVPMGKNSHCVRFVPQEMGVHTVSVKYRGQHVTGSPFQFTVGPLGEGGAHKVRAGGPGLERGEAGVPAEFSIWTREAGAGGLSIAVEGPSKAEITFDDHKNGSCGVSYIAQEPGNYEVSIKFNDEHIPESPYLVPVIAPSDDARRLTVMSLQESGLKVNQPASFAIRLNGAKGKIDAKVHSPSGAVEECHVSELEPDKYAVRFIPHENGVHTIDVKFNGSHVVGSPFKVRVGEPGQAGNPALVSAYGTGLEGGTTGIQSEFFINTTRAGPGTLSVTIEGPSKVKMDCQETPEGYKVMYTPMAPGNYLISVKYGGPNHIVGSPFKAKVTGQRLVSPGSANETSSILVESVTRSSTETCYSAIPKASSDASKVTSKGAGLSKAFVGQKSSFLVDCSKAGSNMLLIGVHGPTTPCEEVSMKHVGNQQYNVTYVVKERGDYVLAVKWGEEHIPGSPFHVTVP
# UniProt P15328, sequence (P15328 whole entry, looked up): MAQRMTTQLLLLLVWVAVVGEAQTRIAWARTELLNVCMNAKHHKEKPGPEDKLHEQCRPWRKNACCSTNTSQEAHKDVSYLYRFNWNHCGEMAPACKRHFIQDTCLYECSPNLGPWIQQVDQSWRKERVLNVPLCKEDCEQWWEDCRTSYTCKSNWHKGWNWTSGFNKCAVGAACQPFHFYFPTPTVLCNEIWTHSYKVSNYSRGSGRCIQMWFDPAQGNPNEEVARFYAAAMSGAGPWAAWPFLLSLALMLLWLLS
# UniProt P07910, sequence (P07910 whole entry): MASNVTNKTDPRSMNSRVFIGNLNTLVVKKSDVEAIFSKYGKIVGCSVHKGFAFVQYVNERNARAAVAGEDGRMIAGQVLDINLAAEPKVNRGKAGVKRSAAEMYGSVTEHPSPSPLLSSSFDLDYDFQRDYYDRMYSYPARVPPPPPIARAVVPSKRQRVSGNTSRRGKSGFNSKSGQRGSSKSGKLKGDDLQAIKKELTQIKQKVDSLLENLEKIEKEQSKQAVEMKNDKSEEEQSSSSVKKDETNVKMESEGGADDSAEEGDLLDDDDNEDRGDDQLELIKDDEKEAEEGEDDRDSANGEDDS
row,Target,lysine labeling ratio R10:1
1,FLNA (lysine site: K1294) (UniProt P21333),2.32 (inactive)
2,UniProt Q15149 (lysine site: K2182),1.67 (active)
3,UniProt P62913 (lysine site: K52),2.77 (inactive)
4,FAT1 (lysine site: K1542) (UniProt Q14517),2.78 (inactive)
5,UniProt P08727 (lysine site: K216),7.74 (inactive)
6,RPLP0 (lysine site: K106) (UniProt P05388),0.868 (active)
7,ITGA6 (lysine site: K310) (UniProt P23229),1.72 (active)
8,EFNB2 (lysine site: K83) (UniProt P52799),2.34 (inactive)
9,UniProt P62263 (lysine site: K106),5.29 (inactive)
10,ERLIN2 (lysine site: K205) (UniProt O94905),3.71 (inactive)
11,FLNB (lysine site: K987) (UniProt O75369),5.99 (inactive)
12,UniProt Q9UHN6 (lysine site: K376),3.02 (inactive)
13,UniProt P55072 (lysine site: K148),5.57 (inactive)
14,FOLR1 (lysine site: K44) (UniProt P15328),1.8 (active)
15,UniProt P55072 (lysine site: K754),2.84 (inactive)
16,VASN (lysine site: K333) (UniProt Q6EMK4),1.84 (active)
17,UniProt P61978 (lysine site: K219),0.79 (active)
18,FN1 (lysine site: K1623) (UniProt P02751),1.34 (active)
19,ECH1 (lysine site: K231) (UniProt Q13011),1.7 (active)
20,PLXNB2 (lysine site: K322) (UniProt O15031),0.663 (active)

row,Target,lysine labeling ratio R10:1
1,SPTAN1 (lysine site: K1274) (UniProt Q13813),3.51 (inactive)
2,IGF2R (lysine site: K393) (UniProt P11717),3.23 (inactive)
3,IQGAP1 (lysine site: K368) (UniProt P46940),3.38 (inactive)
4,PAICS (lysine site: K110) (UniProt P22234),3.11 (inactive)
5,F2 (lysine site: K384) (UniProt P00734),4.42 (inactive)
6,UniProt P23352 (lysine site: K285),3.04 (inactive)
7,TCP1 (lysine site: K199) (UniProt P17987),4.14 (inactive)
8,AGRN (lysine site: K1198) (UniProt O00468),3.68 (inactive)
9,FLNB (lysine site: K1425) (UniProt O75369),3.67 (inactive)
10,EWSR1 (lysine site: K644) (UniProt Q01844),1.76 (active)
11,UniProt Q00341 (lysine site: K1066),6.11 (inactive)
12,NEGR1 (lysine site: K231) (UniProt Q7Z3B1),0.868 (active)
13,TUFM (lysine site: K91) (UniProt P49411),2.38 (inactive)
14,ITGA6 (lysine site: K404) (UniProt P23229),6.64 (inactive)
15,HNRNPC (lysine site: K170) (UniProt P07910),2.35 (inactive)
16,ALDOA (lysine site: K111) (UniProt P04075),4.71 (inactive)
17,UniProt Q5XKE5 (lysine site: K350),4.43 (inactive)
18,FKBP4 (lysine site: K274) (UniProt Q02790),2.78 (inactive)
19,UGDH (lysine site: K173) (UniProt O60701),1.43 (active)
20,UniProt P62805 (lysine site: K17),2.71 (inactive)

# Source: the supplement of paper PMC11001985
